Screening results: PubChem, National Center for Advancing Translational Sciences (NCATS)
VDR inh = Inhibitors of the vitamin D receptor (VDR): qHTS | AID 504847, 2011 | Potency, µM, for the others: max response, negative = inhibition, usual class: inhibitors | actives 0.93% (n = 400,000) | Vitamin D3 receptor (Homo sapiens), P11473 | VDR-SRC2-3 peptide fluorescence polarization, 2 h
Target sequence (P11473 whole entry, looked up): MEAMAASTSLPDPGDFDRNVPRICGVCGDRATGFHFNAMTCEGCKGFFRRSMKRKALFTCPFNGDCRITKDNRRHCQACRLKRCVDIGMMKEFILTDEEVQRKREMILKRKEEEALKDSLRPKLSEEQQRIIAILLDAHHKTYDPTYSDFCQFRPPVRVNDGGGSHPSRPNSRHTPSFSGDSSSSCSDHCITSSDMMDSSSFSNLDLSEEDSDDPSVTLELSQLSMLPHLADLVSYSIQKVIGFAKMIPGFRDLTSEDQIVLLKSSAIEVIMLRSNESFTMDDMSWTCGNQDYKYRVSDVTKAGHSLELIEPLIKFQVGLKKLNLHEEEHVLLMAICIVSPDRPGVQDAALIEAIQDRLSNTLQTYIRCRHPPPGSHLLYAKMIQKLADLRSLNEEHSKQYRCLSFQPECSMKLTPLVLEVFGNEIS
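Fluorescence polarization assay of small-molecule disruption of VDR binding to coregulator peptide SRC2-3. Compounds and controls pin-transferred, then read after 2 h incubation at ambient room temperature.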
TDP1 block = qHTS Assay for Inhibitors of Tyrosyl-DNA Phosphodiesterase (TDP1); Potency, µM (titrated, usually from 130 µM), for the others: at the highest dose activity change, negative = inhibition, hits mostly inhibitors; actives 0.28% (n = 350,000); AID 485290, 2010; recombinant TDP1, AlphaScreen DNA substrate cleavage; note: nearly all actives have a fitted effect of over 40% in size
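AlphaScreen read-out: signal falls as enzyme removes the 3' tyrosine-FITC from a 5'-biotinylated DNA oligo (15 nM, 5 min, RT). Enzyme was E. coli-made recombinant Tdp1 at 1 nM, exposed to compound for 15 min beforehand; beads 10 ug/ml, 10 min.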
PLK1 PBD block = qHTS for Inhibitors of PLK1-PDB (polo-like kinase 1 - polo-box domain): Primary Screen; actives 2.8% (n = 360,000); Potency, µM, inactives show max response, negative = inhibition, hits mostly inhibitors; Plk1 PBD binding of FITC phosphopeptide, fluorescence polarization; AID 720504, 2013; Serine/threonine-protein kinase PLK1 (Homo sapiens), P53350; note: series mostly up to about 57 µM; nearly all actives have a fitted effect of over 65% in size
KAT2A inh = qHTS Assay for Inhibitors of GCN5L2. actives 0.21% (n = 390,000). Potency, µM (titrated, usually from 58.9 µM), for inactives: at the top dose activity change, negative = inhibition, hits mostly inhibitors. Histone acetyltransferase KAT2A (Homo sapiens), Q92830. AID 504327, 2011. GCN5L2 HAT assay, ThioGlo1 CoA-SH fluorescence
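Compounds, pin-transferred from DMSO stocks, meet 20nM GCN5L2 for 15 min before the reaction begins with H3(1-25) peptide (75uM) and acetyl-CoA (70uM). Thiol-reactive ThioGlo1 reports CoA release over 20 min at room temperature.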
TDP1 cell CPT = qHTS for Inhibitors of human tyrosyl-DNA phosphodiesterase 1 (TDP1): qHTS in cells in presence of CPT. chicken DT40 Tdp1-/-;hTDP1 cells + 20 nM CPT, ATP luminescence, 48 h. Potency, µM (top dose mostly 46.2 µM), without a hit: top-dose activity change, negative = growth inhibition, usual class: inhibitors. actives 12% (n = 420,000). AID 686979, 2013; note: nearly all actives have a fitted effect of over 55% in size
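Chicken DT40 Tdp1-/- cells complemented with human TDP1, 400 cells/well, exposed to compounds plus 20 nM camptothecin for at least 48 h at 37 C; viability read as ATP content by CellTiter-Glo luminescence.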
TDP1 cell noCPT = qHTS for Inhibitors of human tyrosyl-DNA phosphodiesterase 1 (TDP1): qHTS in cells in absence of CPT; Potency, µM (doses to about 46.2 µM), inactives show top-dose activity change, negative = growth inhibition, actives largely listed as inhibitors; DT40 Tdp1-/- hTDP1 cells, no CPT, ATP luminescence, 48 h; actives 15% (n = 420,000); AID 686978, 2013; note: nearly all actives have a fitted effect of over 55% in size
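Chicken DT40 Tdp1-/- cells complemented with human TDP1, screened without camptothecin (DMSO vehicle only), 400 cells/well. Compounds pin-transferred, cells incubated at 37 °C for at least 48 hr. Growth read as ATP-dependent luminescence (CellTiter-Glo, 30 min at RT).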
* = called active by the depositor; u = inconclusive; x = not tested or not shown; [ ] = remark or other dose. Shown are actives, neighbours in structure and some others; about 18% of the full set was active somewhere. Calls come from the whole dose curve; as a rule, active = well fitted curve in the direction sought with a large enough effect; inconclusive = small, poorly fitted or top-dose-only effect, or another doubt; inactive = no such curve, though single readings can be large; an effect the other way counts as inactive or inconclusive. % is set by controls: 0 for no effect and ±100 for the full control effect; potency is the fitted concentration of half-maximal effect.

SMILES	VDR inh	TDP1 block	PLK1 PBD block	KAT2A inh	TDP1 cell CPT	TDP1 cell noCPT
Cc1ccc(Cl)cc1NC(=O)Cn1nnc2sc3c(c2c1=O)CCC(C(C)(C)C)C3 (centres undefined)	5%	2%	x	-11%	7.3µM*	4.1µM*
O=C(CCN1C(=O)/C(=C\c2ccc(F)cc2)SC1=S)Nc1ccccc1	11%	1%	-1%	-4%	-10%	-7%
C=CCN(c1ccc(F)cc1)S(=O)(=O)c1cc(C(=O)OCC(=O)N(C)C2CCS(=O)(=O)C2)ccc1Cl (centres undefined)	-2%	4%	-7%	-5%	-20%	-8%
O=C(COc1ccc(F)cc1)OCc1cc(=O)n2nc(C3CCCCC3)sc2n1	3%	5%	x	4%	-21%	-27%
CC12CCC(C(=O)C1)C1(C)CCCC(=O)C21 (centres undefined)	7%	x	-5%	x	9%	1%
CCN1CCc2c(sc(NC(=O)C3CCCCC3)c2C(=O)OC)C1	-12%	x	5%	-22%	26µM*	u
O=C1NNC(=O)C1c1ccccc1	-13%	x	-8%	-9%	-1%	1%
Cc1cc(C)c(NC(=O)CSc2ccc(-c3ccccn3)nn2)c(C)c1	-11%	-2%	-6%	-2%	23µM*	23µM*
CCc1ccc(Nc2nnc(-n3nc(C)cc3C)c3ccccc23)cc1	1%	-2%	x	-1%	u	u
COc1ccccc1NC(=O)c1sc2nc3c(c(C(F)(F)F)c2c1N)CN(C(C)=O)CC3	-12%	-3%	x	-4%	u	-27%
COc1cc(NC(=O)c2cc(Br)cc(C)c2OC)ccc1NC(=O)C(C)C	1%	2%	-5%	-2%	u	23µM*
O=C(c1cccc(S(=O)(=O)N2CCOCC2)c1)N(Cc1ccc(F)cc1)Cc1ccco1	-8%	5%	-1%	-5%	u	18µM*
CC(C)N(C(=O)[C@H]1C[C@H](CC(=O)NCC23CC4CC(CC(C4)C2)C3)C(=O)N2CCc3c([nH]c4cc(CCC(=O)N(C)C)ccc34)[C@]12C)C(C)C	-10%	3%[56.1 µM]	3%	-3%	6.5µM*	7.3µM*
COCCNC(=O)/C(C#N)=C/c1c(N2CCN(c3cccc(Cl)c3)CC2)nc2c(C)cccn2c1=O	-16%	x	u	-2%	16µM*	23µM*
Cc1ccc2nc(COc3ccccc3NC(=O)COc3ccccc3Cl)cc(=O)n2c1	-2%	3%	x	-5%	-5%	-15%
CC(C)c1ccc(OCC(=O)N(Cc2cccs2)C2CCS(=O)(=O)C2)cc1 (centres undefined)	-15%	0%	x	1%	u	u
CCn1c(CN2CCN(c3ccc(Cl)cc3)CC2)nc2ccccc21	18%	5%	0%	-6%	u	u
CC(=O)N1c2ccc(S(=O)(=O)N3CCCCC3)cc2CC1C(=O)Nc1ccc(F)cc1C (centres undefined)	u	3%	27µM*	u	-22%	-9%
C1=CN2CC=Cc3cc(/C=C/c4ccnc5ccccc45)cc(c32)C1	x	x	x	x	10µM*	7.1µM*
COc1ccccc1Cc1c(-c2ccco2)nc2ccc(Br)cn12	x	x	13µM*	x	10µM*	21µM*
COC(=O)c1cc(Cl)cc2c(C)c(C3(O)CCCCC3)[nH]c12	-8%	x	4%	-2%	u	21µM*
CCN(C[C@H]1N[C@@](Cc2ccccc2)(C(=O)OC)[C@H]2C(=O)N(C)C(=O)[C@@H]12)S(=O)(=O)c1ccc(C(F)(F)F)cc1	19%	0%	-5%	-3%	23µM*	18µM*
N#Cc1ccc(/C=C/C(=O)c2ccco2)cc1	u	-3%	-15%	-3%	9.2µM*	10µM*
O=[N+]([O-])c1ccc(-c2c(-c3ccccc3)ncc3ccc(F)cc23)cc1	-14%	5%	0%	-6%	u	u
O=C(Nc1ccc2nn(-c3ccccc3)nc2c1)c1cccnc1	-2%	6%	-3%	-1%	u	16µM*
SMILES	VDR inh	TDP1 block	PLK1 PBD block	KAT2A inh	TDP1 cell CPT	TDP1 cell noCPT
COc1ccc(C=NNC(=O)c2cc(C)oc2C)cc1O	-14%	2%	-7%	-6%	u	16µM*
Cc1ccc(C)c(N2CCN(C(=S)NC3CCCCC3)CC2)c1	-8%	0%	1%	-5%	-2%	-14%
COc1ccc(-c2noc(C3CCCN(C(=O)c4cccs4)C3)n2)cc1 (centres undefined)	-1%	0%	-4%	-2%	u	u
CCCn1c(C)nc2c(NCC3CCCN3CC)nc(C)nc21 (centres undefined)	x	1%	x	x	x	x
CCOc1ccc(Nc2oc(/C=C/c3cc(OC)c(OC)c(OC)c3)nc2C#N)cc1	2%	2%	x	-5%	u	u
O=C1CC(c2ccc3c(c2)OCO3)c2cc3c(cc2N1)OCCO3 (centres undefined)	10%	9%	-1%	-21%	u	u
O=C(Nc1nccs1)C(Br)C(Br)c1ccccc1 (centres undefined)	28µM*	x	0.95µM*	-16%	10µM*	21µM*
COC(=O)c1ccc(CSCc2ccc(C#N)cc2)cc1	x	x	x	-18%	x	x
CCC(C)Sc1ccc([C@@H]2[C@@H]3C(=O)N(CC)C(=O)[C@@H]3[C@]3(C(=O)OC)CCCCN23)cc1 (some centres undefined)	4%	-3%	-7%	-5%	u	21µM*
CCC[C@H](CN[C@@H](CNC)[C@H](C)O)NCCc1ccc(OC)cc1	1%	x	-16%	5%	-7%	-1%
CCc1cccc(NC(=O)c2ccc3c(c2)N(Cc2cccc(Cl)c2)C(=O)c2ccccc2S3=O)c1 (centres undefined)	4%	-4%	x	-5%	-23%	-4%
NC(=O)CC(NC(=O)Cc1ccc(Br)cc1)c1ccc(N2CCC(Cc3ccccc3)CC2)c([N+](=O)[O-])c1 (centres undefined)	8%	4%	-12%	2%	u	23µM*
